This passage reports growth results from PubChem BioAssay (NCI).

About 83,000 compounds went through this panel and 20% of them were active in at least one assay; those are over-represented in the sample as a whole.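 Negative percent growth values reflect cell death: -40 means 40% of the cells present at the start died, and -100 means all died.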 Values without a mark were called inactive. The source made the active and inactive calls. The calls were made as follows: active = growth percent below 10; inactive = the rest.

What all share (experiment): NCI-60 one-dose screen, 48 h (100 = growth as untreated, 0 = no growth, -100 = all killed)
Assay [1] deals with NCI-H23 lung. The note with it: 10 µM unless noted.
Assay [2] relates to NCI-H226 lung. The note with it: 10 µM unless noted.
The test system of assay [3] is NCI-H322M lung. As to conditions: 10 µM unless noted.
For assay [4], the system named is HOP-62 NSCLC. As to conditions: 10 µM unless noted.
The subject of assay [5] is NCI-H460 lung. The note with it: 10 µM unless noted.
Assay [6] relates to HOP-92 NSCLC. The note with it: 10 µM unless noted.
Assay [7] concerns NCI-H522 lung. The note with it: 10 µM unless noted.
For assay [8], the system named is A549/ATCC NSCLC. As to conditions: 10 µM unless noted.
The test system of assay [9] is 786-0 renal. The note with it: 10 µM unless noted.
The subject of assay [10] is COLO 205 colon. As to conditions: 10 µM unless noted.
The test system of assay [11] is DU-145 prostate. As to conditions: 10 µM unless noted.
Assay [12] has as its system K-562 leukemia. The note with it: 10 µM unless noted.
Assay [13] has as its system MALME-3M melanoma. The note with it: 10 µM unless noted.
Assay [14] deals with MDA-MB-231 breast. As to conditions: 10 µM unless noted.
For assay [15], the system named is RXF 393 renal. As to conditions: 10 µM unless noted.
Assay [16] has as its system SF-268 CNS. As to conditions: 10 µM unless noted.
The subject of assay [17] is SF-295 CNS. The note with it: 10 µM unless noted.
The test system of assay [18] is SF-539 CNS. As to conditions: 10 µM unless noted.
Assay [19] has as its system UACC-257 melanoma. As to conditions: 10 µM.
Assay [20] concerns M14 melanoma. The note with it: 10 µM unless noted.

With `C#C[C@]1(O)CC[C@H]2[C@@H]3CC=C4c5sc(-c6cccc(F)c6)nc5CC[C@]4(C)[C@H]3CC[C@@]21C`, the growth in [1] was 84.2%; in assay [2] it was 83.5%; in assay [3] it was 73.8%; in assay [4] it was 91.4%; in assay [5], 93.5%; in assay [6] it was 113%. Moreover, the growth in [7] is 89.2%; in assay [8] it was 83.8%; in [9], 65.3%; in assay [10], 97.9%; in assay [11], 99.2%; in assay [12] it was 19%. For the same molecule, the growth in [13] was 95.4%; in [14], 93.2%; in [15] it was 20.7%; in [16], 85.8%; in assay [17], 61.9%; in [18] it was 67.3%. For the same molecule, the figures for the growth in assay [19] and in assay [20] were 90% and 82%, respectively.
Consider `C/C(=C(/c1ccc(O)cc1)c1ccc(OCCN(C)C)cc1)c1ccc(Cl)cc1`, for which the growth is 56.8% in assay [1]; 89.4% in [2]; 48% in assay [3]; 67.4% in assay [4]; 15% in [5]; 32.5% in assay [6]. Besides, the growth in assay [7] was 57.8%; in [8], 56.4%; in assay [9], 50.2%; in assay [10], -88.7% (active); in assay [11], 65.2%; in assay [12], 0.0711% (active). Moreover, the growth in [13] was -47.9% (active); in [14] it was 31.1%; in assay [15], 30.3%; in assay [16] it was 61.8%; in assay [17] it was 80.9%; in assay [18], -18.4% (active). Also, the growth in assay [19] is -66.6% (active); in [20], -70.7% (active).
As for `O=C(Nc1ccccc1)Nc1nc2ccc([N+](=O)[O-])cc2s1`, the growth was 0.812% (active) in [1]; 0.421% (active) in [2]; 10% in assay [3]; 8.52% (active) in assay [4]; 4.82% (active) in [5]; -22.2% (active) in assay [6]. Further, the growth in [7] is 3.38% (active); in [8], 8.07% (active); in [9] it was 14.1%; in assay [10], -26.1% (active); in [11] it was 14.7%; in assay [12], 5.58% (active). The growth was -10.8% (active) in assay [13]; -5.6% (active) in assay [14]; -21.6% (active) in assay [15]; 13.4% in assay [16]; 2.83% (active) in [17]; 9.38% (active) in [18]. Further, the values for the growth in assay [19] and in [20] were -8.53% (active) and 13%, respectively.
`CCN1C(=O)N(CC)C2C1NN=C1SC(c3ccccc3)=CC(=O)N12` (stereo not drawn): the growth in [1] was 33%; in assay [2] it was 40.4%; in assay [3] it was 50.6%; in assay [4] it was 30.7%; in assay [5] it was 6.45% (active); in [6] it was 44.3%. Further, the growth in assay [7] was -42.6% (active); in assay [8] it was 36.3%; in assay [9], 37.6%; in [10], -40.3% (active); in assay [11] it was 26%; in assay [12], 11.7%. The growth in assay [13] was 46.7%; in assay [14] it was 38.8%; in assay [15], -11.1% (active); in assay [16], 62.4%; in assay [17] it was 11.1%; in [18] it was -8.38% (active). The growth in assay [19] was 63.6%; in assay [20], 5.39% (active).
For `Nc1cc(F)ccc1NC(=O)c1ccc(NC(=O)C/C=C/c2cccnc2)cn1`, the growth in [1] was 32%; in [2], 46.8%; in assay [3], 40.2%; in assay [4] it was 29.6%; in assay [5] it was 30%; in assay [6], 5.74% (active). In addition, the growth was -4.98% (active) in [7]; 31.5% in assay [8]; 41.8% in assay [9]; 1.22% (active) in assay [10]; -3.71% (active) in assay [11]; 20% in [12]. The growth in assay [13] was 11.6%; in assay [14] it was 45.3%; in assay [15], -17.5% (active); in assay [16], 30.8%; in assay [17], 22.3%; in [18] it was 6.21% (active). Besides, the growth in assay [19] was 17.8%.
Turning to `CC1CCN(S(=O)(=O)c2ncsc2-c2ccccc2)CC1`, the growth is 92.9% in assay [1]; 99.9% in [2]; 98.6% in assay [3]; 85.3% in assay [4]; 91.5% in assay [5]; 116% in [6]. The growth in assay [7] is 98.5%; in assay [8], 93.1%; in assay [9] it was 30.8%; in assay [10], 112%; in [11], 92%; in [12], 72.7%. Moreover, the growth in [13] was 78.7%; in assay [14] it was 92%; in assay [15], 9.28% (active); in assay [16], 82.9%; in [17], 30.7%; in assay [18] it was 44.3%. The growth was 106% in [19] and 83.5% in assay [20].
With `NS(=O)(=O)c1ccc(-n2cc(CC=O)nn2)cc1`, the growth is 105% in assay [1]; 99% in assay [2]; 111% in assay [3]; 105% in [4]; 105% in [5]; 94.8% in assay [6]. In addition, the growth in assay [7] is 94.5%; in assay [8] it was 103%; in [9], 102%; in assay [10], 121%; in [11] it was 107%; in assay [12], 93.6%. Besides, the growth in assay [13] was 108%; in assay [14] it was 103%; in assay [15] it was 99.5%; in [16], 102%; in [17], 98.6%; in assay [18], 99%. In addition, the growth in assay [19] was 102%.
Turning to `C#C[C@]1(O)CC[C@H]2[C@@H]3CC=C4c5sc(Nc6cc(OC)ccc6OC)nc5CC[C@]4(C)[C@H]3CC[C@@]21C`, the growth in assay [1] is 33.9%; in assay [2], 60.4%; in [3], 62.2%; in assay [4], 41.2%; in assay [5] it was 26.6%; in [6], 51.4%. Further, the growth in assay [7] is 63.8%; in assay [8], 38%; in assay [9], -2.79% (active); in [10] it was 18.5%; in assay [11] it was 43.8%; in assay [12] it was 6.54% (active). The growth in assay [13] was 14.4%; in [14] it was 35.9%; in [15] it was -57.4% (active); in assay [16], 30.8%; in assay [17], -67% (active); in assay [18] it was -19.4% (active). The figures for the growth in assay [19] and in [20] were 0.933% (active) and -1.11% (active), respectively.
